GRP78 ERSR act = qHTS for Inducers of the Endoplasmic Reticulum Stress Response (ERSR) in Human Glioma: qHTS. U87-MG GRP78 promoter luciferase reporter, 16 h. Potency, µM, for the others: at the top dose activation, usual class: activators. hit rate 0.02% among 420,000. AID 602332, 2012; further: series mostly up to about 76 µM; % of control where 0% means no effect; nearly all actives have a fitted effect of over 35% in size
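Stably transfected U87-MG human glioma cells carrying a GRP78-based luminescent sensor were seeded at 1000 cells/well, pin-dosed with compounds and incubated 16 h. Luciferase reagent was then added, and end-point luminescence was read after 10 min at room temperature.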
ALOX12 inh = Primary qHTS assay for inhibitors of human arachidonate 12S-lipoxygenase (ALOX12): Round 2 | Potency, µM (top dose mostly 108 µM), for inactives: top-dose activity change, negative = inhibition, actives largely listed as inhibitors | Polyunsaturated fatty acid lipoxygenase ALOX12 (Homo sapiens), P18054 | purified 12hLO, xylenol orange hydroperoxide absorbance | hit rate 1.1% among 580,000; further: on the % scale 0 is the no-effect control and ±100 the full control effect
Target sequence (P18054 whole entry, looked up): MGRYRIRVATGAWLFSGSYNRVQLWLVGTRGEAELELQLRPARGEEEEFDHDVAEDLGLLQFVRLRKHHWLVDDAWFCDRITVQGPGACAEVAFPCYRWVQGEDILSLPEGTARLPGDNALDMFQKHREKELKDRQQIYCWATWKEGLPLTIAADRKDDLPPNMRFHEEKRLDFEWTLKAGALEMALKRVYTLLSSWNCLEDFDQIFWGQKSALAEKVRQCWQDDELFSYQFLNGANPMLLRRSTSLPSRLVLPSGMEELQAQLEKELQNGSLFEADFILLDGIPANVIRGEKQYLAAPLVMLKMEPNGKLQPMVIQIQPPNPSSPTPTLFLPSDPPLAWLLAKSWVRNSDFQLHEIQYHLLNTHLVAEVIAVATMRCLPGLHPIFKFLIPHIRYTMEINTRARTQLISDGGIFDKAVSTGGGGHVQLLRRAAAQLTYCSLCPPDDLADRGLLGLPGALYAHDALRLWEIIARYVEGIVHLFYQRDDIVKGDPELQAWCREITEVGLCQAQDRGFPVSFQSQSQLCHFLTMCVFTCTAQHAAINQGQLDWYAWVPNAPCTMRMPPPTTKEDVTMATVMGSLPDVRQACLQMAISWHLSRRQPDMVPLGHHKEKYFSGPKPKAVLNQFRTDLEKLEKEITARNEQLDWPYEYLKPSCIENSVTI
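Purified human 12hLO (150 nM final) in 25 mM Hepes, 0.01% Triton X-100, pH 7.0 was preincubated 15 min at room temperature with compound. Then 40 uM arachidonic acid was added, 30 min. Hydroperoxide was read by Fe-XO absorbance ratio 573/405 nm.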
VDR inhibitor = Inhibitors of the vitamin D receptor (VDR): qHTS; Vitamin D3 receptor (Homo sapiens), P11473; VDR-SRC2-3 peptide fluorescence polarization, 2 h; hit rate 0.93% among 400,000; AID 504847, 2011; Potency, µM, for the others: max response, negative = inhibition, actives largely listed as inhibitors; further: on the % scale 0 is the no-effect control and ±100 the full control effect
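Fluorescence polarization assay measuring small-molecule disruption of VDR binding to the coregulator peptide SRC2-3. Compounds were pin-transferred (23 nl) into the reagent mix and incubated 2 h at room temperature before reading.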
Sfp inh = qHTS Assay for Inhibitors of Bacillus subtilis Sfp phosphopantetheinyl transferase (PPTase). 4'-phosphopantetheinyl transferase ffp (Bacillus subtilis), Q9F4F7. Biochemical Sfp PPTase activity, qHTS. Potency, µM, inactives show largest response in the series, negative = inhibition, most hits filed as inhibitors. hit rate 3.5% among 310,000. AID 1490, 2009;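 further: the enzyme is Sfp with the accession as filed and its product quenches rhodamine fluorescence; 0% = enzyme reaction without inhibitor and -100% = no enzyme wells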
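After 15 min at room temperature with compound, 15 nM Sfp received 5 uM rhodamine-CoA plus 12.5 uM BHQ-2-ybbR (50 mM Hepes pH 7.6, 10 mM MgCl2). Rate came from the fluorescence difference over 30 min, ex 525/em 598 nm.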
G9a block = qHTS Assay for Inhibitors of Histone Lysine Methyltransferase G9a. G9a H3K9 monomethylation, AlphaScreen, 2 h. AID 504332, 2011. Potency, µM (highest dose often 102 µM), for inactives: at the top dose activity, negative = inhibition, usual class: inhibitors. hit rate 8.8% among 350,000. Histone-lysine N-methyltransferase EHMT2 (Homo sapiens), Q96KQ7; further: on the % scale 0 is the no-effect control and ±100 the full control effect; nearly all actives have a fitted effect of over 75% in size
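Enzyme 20 nM + cpd, 15 min RT; add b-H3K9 pep 500 nM / SAM 20 uM; 2 h RT; anti-H3K9me1 Ab 0.5 ug/mL + SA donor / anti-rabbit acceptor beads 20 ug/mL each, 10 min; AlphaScreen read.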
The depositor's hits bear a star; [ ] = remark or other dose. The full list was thinned out, with hits kept by preference. The call rests on the fitted dose curve; in most records, active means well fitted curve in the direction sought with a large enough effect; inconclusive means small, poorly fitted or top-dose-only effect, or another doubt; inactive means no such curve, though single readings can be large; an effect the other way counts as inactive or inconclusive. Potency means the concentration at half of the fitted maximal effect.

`CC(NC(=O)c1ccc(Br)o1)c1ccc(S(N)(=O)=O)cc1` (stereo not drawn) gave ALOX12 inh 3%.
`O=C1C=CC(=O)N1c1ccccc1N1C(=O)C=CC1=O` gave GRP78 ERSR act -14%, ALOX12 inh -9% and VDR inhibitor 3.2µM*.
`CCNC(=S)NCc1ccc(OC)c(OC)c1` gave GRP78 ERSR act -3%, ALOX12 inh 0%, VDR inhibitor 1%, Sfp inh 19% and G9a block 29%[12.7 µM].
O=C(/C=C/c1ccc([N+](=O)[O-])cc1)NCc1ccccn1 was read as GRP78 ERSR act 1%, ALOX12 inh inconclusive, VDR inhibitor -10%, Sfp inh 9% and G9a block -11%.
`Nn1c(-c2ccco2)n[nH]c1=S` gave GRP78 ERSR act 0%, ALOX12 inh inconclusive, VDR inhibitor 5%, Sfp inh 56µM* and G9a block 8.9µM*.
Screening CCNC(=O)Cn1nc(C)c2c(C(=O)OC)cc(C3CC3)nc21 returned ALOX12 inh 2%.
CCN1CCc2nc3sc(C(=O)c4ccccc4)c(N)c3cc2C1 was read as GRP78 ERSR act -3%, ALOX12 inh inconclusive, VDR inhibitor 10% and G9a block 11µM*.
`O=C(NCCCN1CCOCC1)c1ccc2c(=O)n(Cc3ccc(Cl)cc3)c(=S)[nH]c2c1` gave GRP78 ERSR act 0%, ALOX12 inh -17%, VDR inhibitor -5%, Sfp inh -11% and G9a block 7.1µM*.
For O=C1NN(c2ccc(F)cc2)C(=O)/C1=C\C=C\c1ccco1 the results were GRP78 ERSR act -5%, ALOX12 inh 45µM*, VDR inhibitor inconclusive, Sfp inh -8% and G9a block inconclusive.
`Cc1nc2ccccc2c(-c2ccccc2)c1C(=O)/C=C/c1ccccc1` gave ALOX12 inh -24%.
For CCc1nnsc1C(=O)N(C)Cc1cccc(Cl)c1Cl the results were ALOX12 inh 14%.
`CC1=C(CC(=O)c2ccccc2)C(=O)c2ccccc2C1=O` gave GRP78 ERSR act -6%, ALOX12 inh -23%, VDR inhibitor -4%, Sfp inh -20% and G9a block 32µM*.
`CCN1CCc2nc3sc(C(=O)c4ccc(F)cc4)c(N)c3cc2C1` gave GRP78 ERSR act 2%, ALOX12 inh inconclusive, VDR inhibitor 1% and G9a block inconclusive.
O=C(c1ccc(F)cc1)N1CCC(N2CCOCC2)CC1 was read as GRP78 ERSR act -5%, ALOX12 inh -24%, VDR inhibitor 2%, Sfp inh -15% and G9a block 10µM*.
Screening O=C1C(=O)N(c2ccc(O)cc2)C(c2ccccc2[N+](=O)[O-])/C1=C(\O)c1ccccc1 (stereo not drawn) returned GRP78 ERSR act 3%, ALOX12 inh inconclusive, VDR inhibitor -7%, Sfp inh inconclusive and G9a block 56µM*.
`O=C1CCC(c2ccccc2)c2ccccc21` (stereo not drawn) gave GRP78 ERSR act -4%, ALOX12 inh 73% and VDR inhibitor -3%.
For Nc1ccccc1C(=O)/C=C/c1ccc2c(c1)OCO2 the results were GRP78 ERSR act -2%, ALOX12 inh -9%, VDR inhibitor -10%, Sfp inh inconclusive and G9a block 40µM*.
CN1/C(=C\C(=O)c2cccs2)Sc2ccccc21 was read as GRP78 ERSR act -9%, ALOX12 inh inconclusive, VDR inhibitor -4%, Sfp inh 50µM* and G9a block 12%.
For CC(Oc1ccc(F)cc1)C(=O)Nc1cccc(-c2nc3ccccc3o2)c1 (stereo not drawn) the results were ALOX12 inh -29%.
`CCOc1ccc(C(N)=O)cc1OC` gave GRP78 ERSR act -6%, ALOX12 inh -48%, VDR inhibitor -9%, Sfp inh 18% and G9a block 10%[12.7 µM].
For O=C(CS(=O)(=O)Cc1ccccc1)Nc1nnc(C(F)(F)F)s1 the results were GRP78 ERSR act 2%, ALOX12 inh 7%, VDR inhibitor -3%, Sfp inh 19% and G9a block 13%.
`CC(C)c1ccc(NC(=O)Cn2cnnc2C#N)cc1` gave ALOX12 inh 5%.
Screening CN(C)C[C@@H]1CN(Cc2ccccn2)C[C@H]1NS(=O)(=O)c1cccc(F)c1 returned ALOX12 inh 96%.
COc1ccc(CN2CCC[C@H]2c2nc(-c3cncnc3N)no2)c(O)c1 was read as ALOX12 inh 5%[176 µM].
`CC(C)C(=O)NC(=S)Nc1ccccn1` gave GRP78 ERSR act -4%, ALOX12 inh inconclusive, VDR inhibitor -15%, Sfp inh -3% and G9a block 56µM*.
Screening CCN(C(=S)Nc1cc(S(=O)(=O)N2CCOCC2)ccc1Cl)c1cccc2ccccc12 returned GRP78 ERSR act -4%, ALOX12 inh 3%, VDR inhibitor -18%, Sfp inh 4µM* and G9a block 1.8µM*.
For Cc1ccc(Nc2nc(C(=O)N3CCC(C(=O)N4CCN(C)CC4)CC3)cs2)cc1 the results were GRP78 ERSR act 3%, ALOX12 inh -1%, VDR inhibitor 10%, Sfp inh 4% and G9a block 50µM*.
CC(=O)NC1C(c2nc3ccccc3s2)=C(c2ccccc2)C(=O)N1c1ccc(C)cc1 (stereo not drawn) was read as GRP78 ERSR act 1%, ALOX12 inh 0%, VDR inhibitor -23%, Sfp inh 15% and G9a block 50µM*.
Fc1cccc(Cl)c1Cn1c(CN2CCOCC2)nc2ccccc21 was read as ALOX12 inh 1%.
`Cn1cccc1/C=N/N1CCN(Cc2ccc(Cl)cc2)CC1` gave GRP78 ERSR act -2%, ALOX12 inh inconclusive, VDR inhibitor -13%, Sfp inh inconclusive and G9a block 40µM*.
Cc1scc(C(=O)NCc2ccccn2)c1C was read as ALOX12 inh 62%.
`CC(C)(C)c1cc(Br)c(O)c(N=Nc2ccc(S(=O)(=O)N3CCOCC3)cc2)c1` gave GRP78 ERSR act -2%, ALOX12 inh 4%, VDR inhibitor 19%, Sfp inh 3% and G9a block 14µM*.
Cc1ccc(-c2nc(CS(=O)(=O)CC(=O)N3CCc4ccccc43)c(C)o2)cc1 was read as ALOX12 inh 23%.
`C=CCc1ccc(OCCOCCOc2cccc3ccc(C)nc23)c(OC)c1` gave GRP78 ERSR act -6%, ALOX12 inh inconclusive, VDR inhibitor 13%, Sfp inh inconclusive and G9a block 3.5µM*.
For Nc1nccnc1C(=O)NCC(c1ccccc1)c1ccccc1 the results were ALOX12 inh 3%.
